From PubChem BioAssay (NCATS)
Records with an inconclusive call do not appear. The source made the active and inactive calls. Unless noted, calls come from the whole dose curve; as a rule, active = well fitted curve in the direction sought with a large enough effect; inconclusive = small, poorly fitted or top-dose-only effect, or another doubt; inactive = no such curve, though single readings can be large; an effect the other way counts as inactive or inconclusive.

Key:
[1] = Primary qHTS for small molecule stabilizers of the endoplasmic reticulum resident proteome: Secreted ER Calcium Modulated Protein (SERCaMP) assay (AID 1508630); note: % is set by controls: 0 for no effect and ±100 for the full control effect
Outline: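 GLuc-SERCaMP-expressing SH-SY5Y cells, pretreated 16 h with compound, are challenged with thapsigargin to empty ER calcium stores; after 4 h, coelenterazine is added directly to the medium and luminescence is imaged.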

[2] = target: Cytochrome P450 2D6 (Homo sapiens) (UniProt P10635); experiment: Cytochrome P450 family 2 subfamily D member 6 (CYP2D6) small molecule antagonists: luciferase biochemical (cell-free) qHTS assay (AID 1645840; active = well fitted curve in the direction sought with a large enough effect in the repeat runs; an effect the other way counts as inactive or inconclusive; note: nearly all actives have a fitted effect of over 55% in size; note: potency is the fitted concentration of half-maximal effect; for activity change, negative = inhibition: % is set by controls: 0 for no effect and ±100 for the full control effect)
Sequence of Cytochrome P450 2D6 (Homo sapiens) (P10635 whole entry, looked up): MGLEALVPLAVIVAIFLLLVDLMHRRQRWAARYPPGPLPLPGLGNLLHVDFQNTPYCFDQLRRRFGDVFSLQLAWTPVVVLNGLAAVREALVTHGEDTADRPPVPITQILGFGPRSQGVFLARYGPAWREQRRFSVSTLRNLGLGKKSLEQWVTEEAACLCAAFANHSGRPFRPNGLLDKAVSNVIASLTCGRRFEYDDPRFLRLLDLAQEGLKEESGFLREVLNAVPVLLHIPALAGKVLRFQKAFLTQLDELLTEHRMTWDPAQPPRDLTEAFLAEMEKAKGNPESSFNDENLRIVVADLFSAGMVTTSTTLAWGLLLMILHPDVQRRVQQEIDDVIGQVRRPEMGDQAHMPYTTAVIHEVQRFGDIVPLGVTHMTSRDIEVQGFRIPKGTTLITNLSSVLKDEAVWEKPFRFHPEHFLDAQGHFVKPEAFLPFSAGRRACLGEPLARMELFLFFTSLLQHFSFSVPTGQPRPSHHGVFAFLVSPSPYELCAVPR
Outline: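 P450-Glo luminescent screen: recombinant CYP2D6 enzyme–proluciferin substrate mix preincubated with compound 10 min at room temperature, then NADPH regeneration added for 1 h at room temperature. Detection reagent added for 20 min; luciferin light read as relative luminescence units.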

[3] = target: Cytochrome P450 2C9 (Homo sapiens) (UniProt P11712); experiment: Cytochrome P450 family 2 subfamily C member 9 (CYP2C9) small molecule antagonists: luciferase biochemical (cell-free) qHTS assay (AID 1645842; active = well fitted curve in the direction sought with a large enough effect in the repeat runs; an effect the other way counts as inactive or inconclusive; note: nearly all actives have a fitted effect of over 55% in size; note: potency is the fitted concentration of half-maximal effect; for activity change, negative = inhibition: % is set by controls: 0 for no effect and ±100 for the full control effect)
Sequence of Cytochrome P450 2C9 (Homo sapiens) (P11712 whole entry, looked up): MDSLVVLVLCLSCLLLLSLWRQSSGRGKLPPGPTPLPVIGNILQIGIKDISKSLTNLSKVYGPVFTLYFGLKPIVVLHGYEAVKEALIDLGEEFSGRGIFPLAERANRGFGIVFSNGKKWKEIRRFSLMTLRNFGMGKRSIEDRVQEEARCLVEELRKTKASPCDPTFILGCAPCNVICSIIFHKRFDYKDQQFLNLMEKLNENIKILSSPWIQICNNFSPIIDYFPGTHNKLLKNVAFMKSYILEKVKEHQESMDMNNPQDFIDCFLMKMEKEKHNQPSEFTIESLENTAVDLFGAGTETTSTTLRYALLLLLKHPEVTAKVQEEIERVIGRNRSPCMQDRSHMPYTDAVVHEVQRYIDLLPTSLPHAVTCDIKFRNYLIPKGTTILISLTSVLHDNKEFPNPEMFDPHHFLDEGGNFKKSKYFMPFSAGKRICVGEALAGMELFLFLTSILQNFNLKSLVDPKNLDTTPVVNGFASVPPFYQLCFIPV
Outline: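 Luminescence, after 20 min with luciferin detection reagent, reflected CYP2C9 turnover during a 1 h NADPH-driven reaction at 37C. Enzyme-substrate mix contained 0.4% bovine serum albumin and was preincubated with compound 10 min at room temperature.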

[4] = Primary qHTS for inhibitors of nuclear receptor binding SET domain protein 2 (NSD2) in an isogenic RCH-ACV NSD2 p.E1099K mutant (9B) (AID 1645876); note: nearly all actives have a fitted effect of over 70% in size; note: potency is the fitted concentration of half-maximal effect
[5] = Primary qHTS for inhibitors of nuclear receptor binding SET domain protein 2 (NSD2) in an RCH-ACV wild type WT cells (2C) (AID 1645877); note: nearly all actives have a fitted effect of over 70% in size; note: potency is the fitted concentration of half-maximal effect
[6] = Cytotoxicity counterscreen for inhibitors of SARS-CoV-2 cell entry (AID 1645845; calls by dose curve; note: nearly all actives have a fitted effect of over 50% in size)
Outline: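 HEK293-ACE2 cells (Expi293F stably expressing human ACE2) seeded overnight, then compound for 1 h plus 48 h at 37C. Viability as ATP content by luminescence; normalized to wells with cells and media-only wells.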

[7] = Primary qHTS to identify inhibitors of SARS-CoV-2 cell entry (AID 1645846; calls by dose curve; note: nearly all actives have a fitted effect of over 45% in size); details: activity change, negative = inhibition: at 57.1 µM (top of the series) unless noted
Outline: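 Inhibition of spike-mediated entry was scored in human ACE2-transfected Expi293F cells. Particles were MLV-pseudotyped with Wuhan-Hu-1 S carrying a 19-aa C-terminal deletion; signal was luciferase after two days, scaled between spike PP and fusion-protein-free PP.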

[8] = target: Rap guanine nucleotide exchange factor 3 (Homo sapiens) (UniProt O95398); experiment: Confirmatory qHTS for agonist of cAMP-regulated guanine nucleotide exchange factor 3 (EPAC1) (AID 1645881);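 note: EPAC1 catalysed release of BODIPY-GDP from Rap1B seen as fluorescence loss; 100% = effect of cAMP agonist control; nearly all actives have a fitted effect of over 75% in size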
Sequence of Rap guanine nucleotide exchange factor 3 (Homo sapiens) (O95398 whole entry, looked up): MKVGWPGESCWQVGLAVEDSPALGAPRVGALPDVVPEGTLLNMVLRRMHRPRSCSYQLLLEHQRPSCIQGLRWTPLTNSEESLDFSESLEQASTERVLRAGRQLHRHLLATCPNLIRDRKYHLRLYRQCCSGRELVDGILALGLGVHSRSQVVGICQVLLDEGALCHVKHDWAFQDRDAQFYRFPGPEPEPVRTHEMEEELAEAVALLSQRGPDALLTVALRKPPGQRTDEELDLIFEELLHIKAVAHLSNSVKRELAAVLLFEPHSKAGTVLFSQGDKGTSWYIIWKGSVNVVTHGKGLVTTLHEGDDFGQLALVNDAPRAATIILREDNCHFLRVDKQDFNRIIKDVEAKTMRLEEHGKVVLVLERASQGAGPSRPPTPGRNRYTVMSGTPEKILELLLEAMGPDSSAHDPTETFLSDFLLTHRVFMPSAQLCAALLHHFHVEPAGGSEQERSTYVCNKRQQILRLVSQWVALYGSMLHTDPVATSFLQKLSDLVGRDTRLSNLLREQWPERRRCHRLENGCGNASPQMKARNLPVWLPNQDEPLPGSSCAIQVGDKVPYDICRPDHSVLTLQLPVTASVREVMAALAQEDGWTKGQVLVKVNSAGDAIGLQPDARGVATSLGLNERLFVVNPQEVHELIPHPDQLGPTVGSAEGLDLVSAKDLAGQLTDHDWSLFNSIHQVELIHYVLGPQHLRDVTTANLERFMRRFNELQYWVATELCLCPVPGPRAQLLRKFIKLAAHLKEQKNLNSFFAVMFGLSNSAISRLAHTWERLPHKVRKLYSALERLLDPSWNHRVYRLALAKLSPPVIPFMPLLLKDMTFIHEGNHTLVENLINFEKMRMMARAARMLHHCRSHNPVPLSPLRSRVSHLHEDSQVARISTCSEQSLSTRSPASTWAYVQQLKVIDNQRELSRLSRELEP

[9] = target: Rap guanine nucleotide exchange factor 4 (Homo sapiens) (UniProt Q8WZA2); experiment: Confirmatory qHTS for agonist of cAMP-regulated guanine nucleotide exchange factor 4 (EPAC2) (AID 1645884);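 note: nucleotide exchange releases bodipy-GDP from Rap1 and this lowers its fluorescence; % is set by controls: 0 for no effect and ±100 for the full control effect; nearly all actives have a fitted effect of over 65% in size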
Sequence of Rap guanine nucleotide exchange factor 4 (Homo sapiens) (Q8WZA2 whole entry, looked up): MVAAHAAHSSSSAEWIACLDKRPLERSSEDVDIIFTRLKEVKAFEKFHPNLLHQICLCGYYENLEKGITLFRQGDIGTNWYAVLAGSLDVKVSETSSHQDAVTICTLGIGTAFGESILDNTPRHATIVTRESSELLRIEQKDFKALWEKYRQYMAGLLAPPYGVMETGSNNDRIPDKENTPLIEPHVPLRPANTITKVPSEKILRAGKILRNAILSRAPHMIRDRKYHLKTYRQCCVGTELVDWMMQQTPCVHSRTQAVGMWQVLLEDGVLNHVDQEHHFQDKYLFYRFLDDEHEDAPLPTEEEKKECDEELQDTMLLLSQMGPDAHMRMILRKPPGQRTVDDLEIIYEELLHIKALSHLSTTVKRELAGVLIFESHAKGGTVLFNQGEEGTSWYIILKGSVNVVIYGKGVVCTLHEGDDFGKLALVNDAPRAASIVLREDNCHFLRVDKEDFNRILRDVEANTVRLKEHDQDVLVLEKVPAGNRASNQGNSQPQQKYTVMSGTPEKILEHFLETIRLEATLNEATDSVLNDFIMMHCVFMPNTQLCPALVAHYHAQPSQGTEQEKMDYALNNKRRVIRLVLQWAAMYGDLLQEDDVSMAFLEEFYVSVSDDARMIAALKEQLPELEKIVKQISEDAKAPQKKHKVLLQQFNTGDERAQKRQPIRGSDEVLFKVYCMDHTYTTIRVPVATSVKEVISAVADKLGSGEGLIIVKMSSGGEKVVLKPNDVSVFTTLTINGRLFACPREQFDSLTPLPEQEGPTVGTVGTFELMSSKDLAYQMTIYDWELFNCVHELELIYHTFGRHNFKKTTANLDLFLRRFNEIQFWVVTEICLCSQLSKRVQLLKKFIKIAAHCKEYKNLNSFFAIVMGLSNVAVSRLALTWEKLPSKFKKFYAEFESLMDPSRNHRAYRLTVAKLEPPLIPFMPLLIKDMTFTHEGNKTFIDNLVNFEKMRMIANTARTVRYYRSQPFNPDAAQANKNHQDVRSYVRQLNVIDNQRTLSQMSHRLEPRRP

[10] = target: Rap guanine nucleotide exchange factor 4 (Homo sapiens) (UniProt Q8WZA2); experiment: Confirmatory qHTS for antagonist of cAMP-regulated guanine nucleotide exchange factor 4 (EPAC2) (AID 1645885); note: % is set by controls: 0 for no effect and ±100 for the full control effect; nearly all actives have a fitted effect of over 25% in size
[11] = Confirmatory qHTS to identify inhibitors of SARS-CoV-2 cell entry (AID 1645844; calls by dose curve; note: potency is the fitted concentration of half-maximal effect; nearly all actives have a fitted effect of over 45% in size)
Outline: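 HEK293-ACE2 cells were pretreated 1 h with compound, then infected with MLV-based pseudoparticles bearing C-terminally truncated Wuhan-Hu-1 spike for 48 h at 37C; luciferase luminescence normalized to spike PP and bald PP wells.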

[12] = target: Rap guanine nucleotide exchange factor 3 (Homo sapiens) (UniProt O95398); experiment: Confirmatory qHTS for antagonist of cAMP-regulated guanine nucleotide exchange factor 3 (EPAC1) (AID 1645880);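 note: plate controls were DMSO only for no effect and full effect of the ATA control for full effect; nearly all actives have a fitted effect of over 55% in size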
Outline: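 Nucleotide exchange uses 100 nM EPAC1, 250 nM RAP1B-BODIPY-GDP and 50 uM GDP, with compounds in a concentration-titration series. After 5 min at room temperature, fluorescence (480 nm ex/540 nm em) is read every 5 min for 30 min. Data are normalized to control ATA and DMSO.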

[13] = target: Rap guanine nucleotide exchange factor 3 (Homo sapiens) (UniProt O95398); experiment: Counterscreen qHTS for antagonist of cAMP-regulated guanine nucleotide exchange factor 3 (EPAC1) (AID 1645888);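 note: fluorescence loss as bound BODIPY-GDP is released from Rap1B; % of control where 0% means no effect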
Outline: (§1)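 Rap1B–BODIPY-GDP (250 nM) with 50 uM GDP; compounds pin-transferred to 9.74 nM–152 uM final (activator) or from 7.32 nM upwards (inhibitor). Fluorescence Ex/Em 480/540 nm read at 5 and 30 min, then after adding cAMP or buffer, at room temperature.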

[14] = target: Rap guanine nucleotide exchange factor 3 (Homo sapiens) (UniProt O95398); experiment: Counterscreen qHTS for agonist of cAMP-regulated guanine nucleotide exchange factor 3 (EPAC1) (AID 1645889); note: % of control where 0% means no effect; nearly all actives have a fitted effect of over 40% in size
Outline: as §1

Papain (Carica papaya) = Papain (Carica papaya) (UniProt P00784); experiment: Primary qHTS assay for inhibitors of the protease papain (AID 1645873);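 note: papain turnover of Z-FR-AMC read as the AMC fluorescence gain over 10 min; % is set by controls: 0 for no effect and ±100 for the full control effect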
Sequence of Papain (Carica papaya) (P00784 whole entry, looked up): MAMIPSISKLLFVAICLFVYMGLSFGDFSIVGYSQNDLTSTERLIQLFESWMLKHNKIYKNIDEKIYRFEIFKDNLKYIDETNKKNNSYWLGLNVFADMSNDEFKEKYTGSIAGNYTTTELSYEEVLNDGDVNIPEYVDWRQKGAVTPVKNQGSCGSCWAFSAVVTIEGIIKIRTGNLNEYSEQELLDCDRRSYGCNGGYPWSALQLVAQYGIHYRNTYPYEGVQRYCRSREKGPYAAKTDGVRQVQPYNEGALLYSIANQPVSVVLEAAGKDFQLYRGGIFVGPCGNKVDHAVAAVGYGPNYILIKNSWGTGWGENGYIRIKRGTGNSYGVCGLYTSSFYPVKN

CN[C@@H](C)[C@H](O)c1ccccc1
inactive: Potency [1] | Potency [2] | Potency [3] | Potency [4] | Potency [5]

O=C(Oc1ccc([N+](=O)[O-])cc1)N1CCN(Cc2cccc(Oc3ccccc3)c2)CC1
inactive: Potency [1] | Potency [4] | Potency [5]
active: Potency [2] 2680 nM | Potency [3] 19000 nM

CC(C)(C)C(O)C(Oc1ccc(Cl)cc1)n1cncn1 (stereo unspecified)
inactive: Potency [1]
active: Potency [3] 21200 nM

O=C(N[C@@H](COc1ccc2[nH]c(=O)[nH]c2c1)c1ccccc1)c1cccn(Cc2ccc(F)c(F)c2)c1=O
active: Potency [2] 4250 nM | Potency [3] 239 nM | Potency [4] 1630 nM | Potency [5] 4170 nM
inactive: Potency [1] | Potency [6]

O=C(O)COc1ccccc1
inactive: Potency [1] | Potency [2] | Potency [3] | Potency [6] | Potency [7] | Potency [4] | Potency [5]

CN(C)[C@@H]1C(=O)C(C(N)=O)=C(O)[C@@]2(O)C(=O)C3=C(O)c4c(O)cccc4[C@@](C)(O)[C@H]3[C@H](O)[C@@H]12
-8.27%: activity change, negative = inhibition [7]
inactive: Potency [1] | Potency [3] | Potency [6] | Potency [7] | Potency [5] | outcome [8] | outcome [9] | Potency [10]

CC(C)N(CCNC(=O)CN1CCCC1=O)C(C)C
inactive: Potency [1] | Potency [2] | Potency [3] | Potency [4] | Potency [5]

CC1=C(C(=O)O)N2C(=O)[C@@H](N)[C@H]2SC1
inactive: Potency [1] | Potency [2] | Potency [3] | Potency [4] | Potency [5]

O=[N+]([O-])c1cc([N+](=O)[O-])c2ccccc2c1
inactive: Potency [1] | Potency [2] | Potency [3] | Potency [4] | Potency [5]

COc1cc([C@@H]2c3cc4c(cc3[C@@H](O)C3COC(=O)C32)OCO4)cc(OC)c1O (stereo partly specified)
active: Potency [11] 1710 nM

CCCCOC(=O)c1ccccc1C(=O)OCc1ccccc1
inactive: outcome [12] | outcome [8] | activation [9] 4.15% [at 17.1 µM] | outcome [13] | outcome [14]

NCCc1c[nH]c2ccc(O)cc12
inactive: Potency [1] | Potency (Papain (Carica papaya))

N=c1c2c(-c3ccccc3)c(-c3ccccc3)n(Cc3ccccc3)c2ncn1C1CCC(O)CC1 (stereo unspecified)
inactive: Potency [1]
active: Potency [4] 590 nM | Potency [5] 263 nM

c1ccc(CCCN2CCN(CCOC(c3ccccc3)c3ccccc3)CC2)cc1
inactive: Potency [1] | Potency (Papain (Carica papaya)) | outcome [8] | outcome [9] | Potency [10] | outcome [13]
